Data: PubChem BioAssay (EPA / NIEHS)
Where “and” joins values, the source holds several entries; their conditions need not be identical. Equal entries are not always repeated. Where a structure was tested more than once in an assay, its records may differ in their call. Calls of active or inactive are those of the source. How the source made its calls: active means hit-call score of the fitted dose curve at least 0.9, where 1 is the maximum; inactive means score below 0.9.

Assays:
[1] = read-out: Tissue Factor, F3 (gene 2152); assay: BSK_CASM3C_TissueFactor: BioMAP Diversity Plus: CASM3C Assay for Tissue Factor Biomarker Activity (AID 2283052); details: primary human coronary artery smooth muscle cells; actives raise or lower the signal;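 further: cell surface tissue factor protein level read by ELISA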
[2] = read-out: Interferon-gamma inducible Protein 10 (IP10), CXCL10 (gene 3627); assay: BSK_hDFCGF_IP10: BioMAP Diversity Plus: hDFCGF Assay for Interferon-gamma inducible Protein 10 (IP10) Biomarker Activity (AID 2283053); details: primary human foreskin fibroblasts; actives raise or lower the signal
Method in brief: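 ELISA quantification of IP-10 after a 24 h chemical exposure of human dermal foreskin fibroblast primary cultures. Both increases and decreases versus DMSO fitted.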

[3] = read-out: Urokinase-type plasminogen activator receptor (uPAR), PLAUR (gene 5329); assay: BSK_CASM3C_uPAR: BioMAP Diversity Plus: CASM3C Assay for Urokinase-type plasminogen activator receptor (uPAR) Biomarker Activity (AID 2283054); details: primary human coronary artery smooth muscle cells; actives raise or lower the signal;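 further: cell-surface uPAR protein level quantified by ELISA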
[4] = read-out: Vascular cell adhesion molecule 1 (VCAM1), VCAM1 (gene 7412); assay: BSK_CASM3C_VCAM1: BioMAP Diversity Plus: CASM3C Assay for Vascular cell adhesion molecule 1 (VCAM1) Biomarker Activity (AID 2283055); details: primary human coronary artery smooth muscle cells; actives raise or lower the signal;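 further: VCAM-1 protein level quantified by ELISA on the cells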
[5] = read-out: Collagen III, COL3A1 (gene 1281); assay: BSK_hDFCGF_CollagenIII: BioMAP Diversity Plus: hDFCGF Assay for Collagen III Biomarker Activity (AID 2283056); details: primary human foreskin fibroblasts; actives raise or lower the signal
Method in brief: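 ELISA readout of Collagen III in human dermal (foreskin) fibroblasts, taken 24 h post-treatment. Gain or loss relative to DMSO vehicle fitted in both directions.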

[6] = read-out: Epidermal growth factor receptor (EGFR), EGFR (gene 1956); assay: BSK_hDFCGF_EGFR: BioMAP Diversity Plus: hDFCGF Assay for Epidermal growth factor receptor (EGFR) Biomarker Activity (AID 2283057); details: primary human foreskin fibroblasts; actives raise or lower the signal
Method in brief: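 EGFR levels by ELISA in human dermal fibroblast cultures, 24 h post-treatment, fitted bidirectionally versus DMSO. Parallel wells stained with sulforhodamine B to detect overt cytotoxicity.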

[7] = read-out: Interleukin-8 (IL8), CXCL8 (gene 3576); assay: BSK_hDFCGF_IL8: BioMAP Diversity Plus: hDFCGF Assay for Interleukin-8 (IL8) Biomarker Activity (AID 2283058); details: primary human foreskin fibroblasts; actives raise or lower the signal
Method in brief: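 IL-8 levels read by ELISA at 24 hours after dosing human skin fibroblast cultures. Parallel SRB staining assessed overt cytotoxicity, and gain or loss of signal was fitted against DMSO control.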

[8] = BSK_hDFCGF_Proliferation: Cell Proliferation Assessment in the BioMAP Diversity Plus: hDFCGF Assay (AID 2283059); details: primary human foreskin fibroblasts;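 further: curves fitted for both rise and fall of signal versus DMSO baseline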
Method in brief: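 This proliferation readout used SRB total-protein staining of human foreskin fibroblasts […], normalized to DMSO with bidirectional curve fitting.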

[9] = read-out: Macrophage colony-stimulating factor (MCSF), CSF1 (gene 1435); assay: BSK_hDFCGF_MCSF: BioMAP Diversity Plus: hDFCGF Assay for Macrophage colony-stimulating factor (MCSF) Biomarker Activity (AID 2283060); details: primary human foreskin fibroblasts; actives raise or lower the signal
Method in brief: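 M-CSF levels read by ELISA at 24 h post-dosing in human skin fibroblasts. Parallel cultures stained with SRB assessed cytotoxicity at the same time point; response fitted in both directions against the DMSO baseline.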

[10] = BSK_hDFCGF_SRB: Viability Assessment in the BioMAP Diversity Plus: hDFCGF Assay (AID 2283061); details: primary human foreskin fibroblasts;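 further: cells exposed to compound for 24 h before the read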
Method in brief: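 Viability was read as total protein: after 10% TCA fixation, wells were stained with 0.1% sulforhodamine B and read at 560 nm. Primary human foreskin fibroblasts were dosed for 24 h, with bidirectional fitting versus DMSO.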

[11] = read-out: Monokine induced gamma interferon (MIG), CXCL9 (gene 4283); assay: BSK_hDFCGF_MIG: BioMAP Diversity Plus: hDFCGF Assay for Monokine induced gamma interferon (MIG) Biomarker Activity (AID 2283063); details: primary human foreskin fibroblasts; actives raise or lower the signal
Method in brief: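 Human primary foreskin fibroblasts in the hDFCGF system, exposed to test chemical for 24 h; MIG measured by ELISA. Bidirectional curve fitting against DMSO negative control as activity baseline.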

[12] = read-out: Matrix Metallopeptidase 1 (MMP1), MMP1 (gene 4312); assay: BSK_hDFCGF_MMP1: BioMAP Diversity Plus: hDFCGF Assay for Matrix Metallopeptidase 1 (MMP1) Biomarker Activity (AID 2283064); details: primary human foreskin fibroblasts; actives raise or lower the signal
Method in brief: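 MMP1 levels quantified by ELISA 24 h after dosing human dermal fibroblast cultures, with parallel SRB total-protein staining for overt cytotoxicity. Data fitted in both directions against DMSO baseline.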

[13] = read-out: Vascular cell adhesion molecule 1 (VCAM1), VCAM1 (gene 7412); assay: BSK_hDFCGF_VCAM1: BioMAP Diversity Plus: hDFCGF Assay for Vascular cell adhesion molecule 1 (VCAM1) Biomarker Activity (AID 2283065); details: primary human foreskin fibroblasts; actives raise or lower the signal;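 on AC50: VCAM-1 protein level quantified by ELISA after 24 h chemical exposure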
Method in brief: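 ELISA readout of VCAM-1 on human dermal fibroblast primary cultures, 24 h after chemical exposure. Gain or loss of signal fitted in both directions against DMSO baseline.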

[14] = read-out: Plasminogen activator inhibitor-1 (PAI1), SERPINE1 (gene 5054); assay: BSK_hDFCGF_PAI1: BioMAP Diversity Plus: hDFCGF Assay for Plasminogen activator inhibitor-1 (PAI1) Biomarker Activity (AID 2283066); details: primary human foreskin fibroblasts; actives raise or lower the signal
Method in brief: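 PAI-1 levels in human dermal foreskin fibroblasts were quantified by ELISA 24 h after dosing, with gain or loss analysed against DMSO. Overt cytotoxicity was checked by sulforhodamine B total-protein staining in parallel cultures.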

[15] = read-out: Intercellular Adhesion Molecule 1 (ICAM1), ICAM1 (gene 3383); assay: BSK_KF3CT_ICAM1: BioMAP Diversity Plus: KF3CT Assay for Intercellular Adhesion Molecule 1 (ICAM1) Biomarker Activity (AID 2283067); details: primary human keratinocytes with fibroblasts; actives raise or lower the signal
Method in brief: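 Cell-surface ICAM-1 was measured by ELISA 24 h after dosing primary human skin keratinocytes co-cultured with fibroblasts. Parallel SRB staining tracked overt cytotoxicity. Gain or loss of signal was fitted relative to DMSO.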

[16] = read-out: Interferon-gamma inducible Protein 10 (IP10), CXCL10 (gene 3627); assay: BSK_KF3CT_IP10: BioMAP Diversity Plus: KF3CT Assay for Interferon-gamma inducible Protein 10 (IP10) Biomarker Activity (AID 2283068); details: primary human keratinocytes with fibroblasts; actives raise or lower the signal
Method in brief: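 Signal is secreted/surface IP-10 by ELISA in a human primary skin co-culture of keratinocytes and foreskin fibroblasts, taken 24 h post-dosing; DMSO served as negative control.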

[17] = BSK_KF3CT_SRB: Viability Assessment in the BioMAP Diversity Plus: KF3CT Assay (AID 2283069); details: primary human keratinocytes with fibroblasts;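 further: read 24 h after compound addition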
Method in brief: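 Cytotoxicity was gauged by SRB staining (0.1% SRB, 10% TCA fixation, 560 nm) of parallel cultures at 24 h. The cells were primary human skin keratinocytes co-cultured with fibroblasts, and activity was fitted in both directions against DMSO.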

[18] = read-out: Interleukin-1 alpha (IL1a), IL1A (gene 3552); assay: BSK_KF3CT_IL1a: BioMAP Diversity Plus: KF3CT Assay for Interleukin-1 alpha (IL1a) Biomarker Activity (AID 2283070); details: primary human keratinocytes with fibroblasts; actives raise or lower the signal
Method in brief: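 IL-1a was detected by ELISA 24 h after chemical treatment of a co-culture of human skin keratinocytes and foreskin fibroblasts. Gain or loss of signal was fitted against the DMSO baseline.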

[19] = read-out: TIMP metallopeptidase inhibitor 2 (TIMP2), TIMP2 (gene 7077); assay: BSK_KF3CT_TIMP2: BioMAP Diversity Plus: KF3CT Assay for TIMP metallopeptidase inhibitor 2 (TIMP2) Biomarker Activity (AID 2283071); details: primary human keratinocytes with fibroblasts; actives raise or lower the signal
Method in brief: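 TIMP-2 measured by ELISA at 24 h in human keratinocyte/fibroblast primary co-cultures exposed to chemicals. Both increases and decreases were fitted against DMSO. Parallel cultures were stained with SRB for total protein as an overt-cytotoxicity check.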

[20] = read-out: TIMP metallopeptidase inhibitor 1 (TIMP1), TIMP1 (gene 7076); assay: BSK_hDFCGF_TIMP1: BioMAP Diversity Plus: hDFCGF Assay for TIMP metallopeptidase inhibitor 1 (TIMP1) Biomarker Activity (AID 2283062); details: primary human foreskin fibroblasts; actives raise or lower the signal
Method in brief: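 TIMP-1 measured by ELISA 24 h after chemical dosing of primary human skin fibroblasts, with gain or loss fitted relative to DMSO. Parallel SRB staining (560 nm) monitored overt cytotoxicity.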

Measured: AC50

O=C(Cl)C(F)(F)C(F)(F)C(F)(F)C(F)(F)C(F)(F)C(F)(F)C(F)(F)C(F)(F)F
active: [2] 24.8 µM and 36.7 µM and 32.9 µM | [4] 30 µM | [6] 6.36 µM and 13.7 µM | [8] 49.7 µM and 49.4 µM and 49.5 µM | [10] 8.08 µM and 15.7 µM and 10.9 µM | [11] 21.7 µM and 44.1 µM and 30 µM | [13] 50.4 µM and 47.9 µM and 47 µM | [14] 47.5 µM and 48.5 µM and 54.6 µM | [16] 20.3 µM and 30 µM | [19] 45.7 µM and 50.2 µM and 49.8 µM
inactive: [1] | [3] | [4] | [5] | [6] | [7] | [9] | [12] | [15] | [16] | [17] | [18]

O=P(O)(O)OCCC(F)(F)C(F)(F)C(F)(F)C(F)(F)C(F)(F)C(F)(F)F
inactive: [1] | [2] | [3] | [4] | [5] | [6] | [7] | [8] | [9] | [10] | [11] | [12] | [13] | [14] | [15] | [16] | [17] | [18] | [19]
active: [2] 7.21 µM

O=C(O)C=C(C(F)(F)F)C(F)(F)F
inactive: [1] | [2] | [3] | [5] | [6] | [7] | [8] | [9] | [10] | [11] | [12] | [14] | [15] | [16] | [18] | [19]
active: [4] 12.5 µM and 5.23 µM | [8] 21.9 µM | [13] 13.1 µM and 22.2 µM | [14] 22.6 µM

OCCCC(F)(F)C(F)(F)C(F)(F)F
inactive: all assays above
